Entries with a potency or affinity are not part of this list. Activity calls are given as the source filed them.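 How the source made its calls: active means every repeat run showing a signal drop whose fitted half-maximal concentration is at most twice the top tested concentration; inconclusive means repeat runs disagree, or flat partial drop, or poor fit; inactive means the rest.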
Experiment: HEK293T cytotoxicity, dose response, cytotoxicity control for miR-122 modulator project, cell-based, activator set, cherry-pick (AID 720690)
Settings: HEK293T viability, CellTiter-Glo luminescence, 48 h; series mostly up to 26 µM

SMILES	outcome
Cc1ccc(C2CC(C(F)(F)F)n3nc(C(=O)NCc4ccco4)cc3N2)cc1 (stereo unspecified)	inactive
CCS(=O)(=O)Nc1ccc2c(c1)C(=O)N(C)[C@H]1CC[C@H](CC(=O)NCCCN3CCOCC3)O[C@H]1CO2	inactive
O=C(c1ccc(CNc2c(NC3CCCCC3)c(=O)c2=O)cc1)N1CCc2ccccc21	inactive
CCCC#Cc1ccc2c(c1)O[C@H](CN(C)C(=O)COC)[C@H](C)CN([C@@H](C)CO)S2(=O)=O	inactive
O=C(Nc1ncc(Cc2cccc(C(F)(F)F)c2)s1)c1ccc(-c2cccc([N+](=O)[O-])c2)o1	inactive
COc1cccc(C(=O)Nc2ccc3c(c2)C(=O)N(C)[C@@H]2CC[C@H](CC(=O)NCc4ccc(F)cc4)O[C@@H]2CO3)c1	inactive
CO[C@H]1CN(C)C(=O)c2cc(NC(C)=O)ccc2OC[C@@H](C)N(C(=O)CC2CC2)C[C@H]1C	inactive
CCCC#Cc1ccc2c(c1)O[C@H](CN(C)C(=O)c1ccncc1)[C@H](C)CN([C@@H](C)CO)S2(=O)=O	inactive
CCC(=O)N1[C@H](CO)[C@@H](c2ccccc2)[C@@H]1CN(CC)C(=O)c1cccc(F)c1	inactive
OC[C@H]1[C@@H](c2ccccc2)[C@@H](CNCC2CCC2)N1CC1CC1	inactive
COC(=O)C[C@H]1CC[C@H]2[C@@H](COc3ccc(NC(=O)Nc4c(C)noc4C)cc3C(=O)N2C)O1	inactive
COCC(=O)N(C[C@H]1[C@H](c2ccccc2)[C@H](CO)N1C(=O)NC(C)C)C(C)C	inactive
Cc1onc(-c2ccccc2)c1C(=O)NCc1ccccn1	inactive
Cc1cc(C(=O)Nc2cccc(O)c2)co1	inactive
C[C@H]1CN([C@@H](C)CO)S(=O)(=O)c2ccc(-c3ccc(C(=O)N(C)C)cc3)cc2O[C@H]1CN(C)C(=O)C1CCC1	inactive
CN1C(=O)c2cc(NC(=O)c3cccc(F)c3)ccc2OC[C@@H]2O[C@H](CC(=O)Nc3ccccc3)CC[C@H]21	inactive
COCCN(C[C@H]1[C@@H](c2ccccc2)[C@H](CO)N1C(=O)C1CCC1)C(C)=O	inactive
CCNC(=O)C[C@@H]1CC[C@H]2[C@H](COc3ccc(NC(=O)c4ccccc4)cc3C(=O)N2C)O1	inactive

SMILES	outcome
CN1C(=O)c2cc(NC(=O)c3cccs3)ccc2OC[C@H]2O[C@H](CC(=O)NCCN3CCCCC3)CC[C@H]21	inactive
CN(C)CCCNC(=O)C[C@@H]1CC[C@H]2[C@H](COc3ccc(NC(=O)c4cccc(F)c4)cc3C(=O)N2C)O1	inactive
CN(c1ccccc1)S(=O)(=O)c1ccc(C(=O)Nc2cccc(S(=O)(=O)N3CCOCC3)c2)cc1	inactive
Cc1ccc(-n2c(Cc3ccccc3)n[nH]c2=S)cc1	inactive
C/C=C/c1ccc([C@@H]2[C@@H](CO)N(C(C)=O)[C@@H]2CN(C)C(=O)c2ccccn2)cc1	inactive
CN1C(=O)c2cc(NC(=O)c3cccs3)ccc2OC[C@@H]2O[C@@H](CC(=O)NCC(F)(F)F)CC[C@H]21	inactive
C[C@@H]1CN([C@H](C)CO)S(=O)(=O)c2ccc(C3=CCCC3)cc2O[C@@H]1CN(C)C(=O)Cc1ccncc1	inactive
CN1C(=O)c2cc(NC(=O)Cc3ccccc3)ccc2OC[C@H]2O[C@@H](CC(=O)NCc3ccc(Cl)cc3)CC[C@@H]21	inactive
CC#CCCCC(=O)Nc1ccccc1C(=O)O	inactive
COc1ccc(S(=O)(=O)N(C)C[C@@H]2Oc3cc(-c4cccc(F)c4)ccc3S(=O)(=O)N([C@H](C)CO)C[C@H]2C)cc1	inactive
CC(C)C(=O)Nc1ccc2c(c1)C(=O)N(C)[C@@H]1CC[C@@H](CC(=O)N[C@H](C)c3ccccc3)O[C@@H]1CO2	inactive
O=C(NC[C@H]1N[C@H](CO)[C@@H]1c1ccc(-c2ccccc2F)cc1)c1ccccc1	inactive
CNC(=O)c1nc(C)n(-c2cc(Cl)cc(Cl)c2)n1	inactive
COCC(=O)N(C)C[C@H]1Oc2cc(C#Cc3cccnc3)ccc2S(=O)(=O)N([C@H](C)CO)C[C@H]1C	inactive
O=C(CN1CCN(c2nc(-c3ccccc3)cs2)CC1)Nc1ccc2c(c1)OCO2	inactive
CCN(C[C@@H]1[C@@H](c2ccccc2)[C@@H](CO)N1C(=O)COC)S(C)(=O)=O	inactive
Nc1nc(Cl)nc2c1ncn2[C@H]1C[C@H](O)[C@@H](CO)O1	inactive
N#CCc1c(C#N)c(N)nc(N2CCN(S(=O)(=O)c3ccccc3)CC2)c1C#N	inactive

— PubChem BioAssay AID720690 (Broad Institute, 2013)
